Here are results for 1 sequence from publication PMC7862700, “An all-to-all approach to the identification of sequence-specific readers for epigenetic DNA modifications on cytosine”.

Test in all cases: DAPPL (digital affinity profiling via proximity ligation, sequencing); 10 mM Tris-HCl pH 7.5, 50 mM NaCl, 1 mM DTT, 4% glycerol, room temperature, 30 min; GST-TFs on glutathione beads, 16-mer random dsDNA library, 0.1% formaldehyde crosslink after washing; high values mean tight binding
Settings in all cases: protein: recombinant; tags: N-terminal GST; dsDNA, one strand shown

In one experiment the target is T1, ELK1 (Homo sapiens, UniProt P19419 1-428).
T1 sequence: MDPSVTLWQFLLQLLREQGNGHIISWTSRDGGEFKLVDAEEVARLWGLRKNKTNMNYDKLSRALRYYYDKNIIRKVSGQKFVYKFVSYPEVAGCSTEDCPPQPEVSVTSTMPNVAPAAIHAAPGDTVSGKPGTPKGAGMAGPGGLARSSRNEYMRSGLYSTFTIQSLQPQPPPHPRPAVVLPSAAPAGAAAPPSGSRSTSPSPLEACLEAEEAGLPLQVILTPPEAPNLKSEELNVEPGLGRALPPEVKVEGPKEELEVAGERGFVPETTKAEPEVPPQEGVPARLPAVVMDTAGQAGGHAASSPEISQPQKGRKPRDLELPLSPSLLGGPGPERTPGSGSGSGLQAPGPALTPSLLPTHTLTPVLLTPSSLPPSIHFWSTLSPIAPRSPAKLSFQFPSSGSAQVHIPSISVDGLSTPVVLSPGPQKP
Summed up:
(§1)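 Beads coated with glutathione captured GST-fused human transcription factors that had been expressed in yeast, and the factors were then given DNA barcodes and pooled with a tag-only sample. The pools were incubated with 200 nmole of a random double-stranded 16-mer DNA library in Tris/NaCl/DTT/glycerol buffer for 30 min at room temperature, washed, crosslinked with 0.1% formaldehyde and proximity-ligated with BsaI/T4 ligase at 37 °C for 1 h. PCR amplification and Illumina NextSeq500 sequencing came last. Binding signal is each hexamer's read frequency for a factor divided by its frequency for the tag-only sample.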

For another experiment, the target named is T2, GABPA (Homo sapiens, UniProt Q06546 1-454).
T2 sequence: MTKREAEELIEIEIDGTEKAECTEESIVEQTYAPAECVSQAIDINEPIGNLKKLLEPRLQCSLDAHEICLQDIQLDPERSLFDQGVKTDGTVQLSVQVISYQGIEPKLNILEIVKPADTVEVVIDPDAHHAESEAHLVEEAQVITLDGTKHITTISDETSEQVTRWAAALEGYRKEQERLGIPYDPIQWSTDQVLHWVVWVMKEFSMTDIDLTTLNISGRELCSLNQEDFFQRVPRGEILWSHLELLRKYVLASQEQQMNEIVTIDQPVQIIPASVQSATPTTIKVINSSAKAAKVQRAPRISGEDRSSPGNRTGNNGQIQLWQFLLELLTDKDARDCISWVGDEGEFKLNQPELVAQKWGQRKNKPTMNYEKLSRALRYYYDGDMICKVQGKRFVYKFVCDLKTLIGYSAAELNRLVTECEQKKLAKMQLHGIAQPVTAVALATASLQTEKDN
Summed up:
as §1

The target in another experiment is T3, ERG (Homo sapiens, UniProt P11308 1-479).
T3 sequence: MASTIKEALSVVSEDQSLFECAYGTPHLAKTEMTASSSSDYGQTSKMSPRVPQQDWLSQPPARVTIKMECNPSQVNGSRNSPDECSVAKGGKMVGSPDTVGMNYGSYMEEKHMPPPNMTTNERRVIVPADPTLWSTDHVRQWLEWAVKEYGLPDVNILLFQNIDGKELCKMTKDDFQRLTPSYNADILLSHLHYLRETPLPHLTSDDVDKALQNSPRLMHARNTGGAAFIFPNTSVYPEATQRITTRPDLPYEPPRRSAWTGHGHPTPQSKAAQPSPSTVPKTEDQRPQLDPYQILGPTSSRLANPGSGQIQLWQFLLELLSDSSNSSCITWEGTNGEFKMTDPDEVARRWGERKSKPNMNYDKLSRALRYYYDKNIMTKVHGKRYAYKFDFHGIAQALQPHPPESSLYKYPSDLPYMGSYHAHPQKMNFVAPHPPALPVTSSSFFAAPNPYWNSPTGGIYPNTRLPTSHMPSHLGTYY
The procedure, abridged: as §1

For the next experiment, the target named is ELF1 (Homo sapiens, UniProt P32519 1-619). Summed up: as §1
The target of the next experiment is SPI1 (Homo sapiens, UniProt P17947 1-270). The procedure, abridged:
as §1

Another experiment has as its target SPIB (Homo sapiens, UniProt Q01892 1-262). Summed up: as §1
The next experiment concerns the target T4, FEV (Homo sapiens, UniProt Q99581 1-238).
T4 sequence: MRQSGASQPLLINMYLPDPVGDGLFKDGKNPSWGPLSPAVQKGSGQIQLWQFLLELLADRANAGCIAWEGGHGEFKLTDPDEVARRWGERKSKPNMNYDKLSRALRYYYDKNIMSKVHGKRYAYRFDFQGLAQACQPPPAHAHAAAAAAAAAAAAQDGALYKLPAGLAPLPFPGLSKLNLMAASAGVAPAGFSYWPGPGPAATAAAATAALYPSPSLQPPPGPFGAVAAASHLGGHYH
Summed up:
as §1

In a further experiment the target is ETV5 (Homo sapiens, UniProt P41161 1-510). The procedure, abridged: as §1
In a further experiment the target is ELF4 (Homo sapiens, UniProt Q99607 1-663). Summed up:
as §1

The target of a further experiment is T5, ELK4 (Homo sapiens, UniProt P28324-2 1-405).
T5 sequence: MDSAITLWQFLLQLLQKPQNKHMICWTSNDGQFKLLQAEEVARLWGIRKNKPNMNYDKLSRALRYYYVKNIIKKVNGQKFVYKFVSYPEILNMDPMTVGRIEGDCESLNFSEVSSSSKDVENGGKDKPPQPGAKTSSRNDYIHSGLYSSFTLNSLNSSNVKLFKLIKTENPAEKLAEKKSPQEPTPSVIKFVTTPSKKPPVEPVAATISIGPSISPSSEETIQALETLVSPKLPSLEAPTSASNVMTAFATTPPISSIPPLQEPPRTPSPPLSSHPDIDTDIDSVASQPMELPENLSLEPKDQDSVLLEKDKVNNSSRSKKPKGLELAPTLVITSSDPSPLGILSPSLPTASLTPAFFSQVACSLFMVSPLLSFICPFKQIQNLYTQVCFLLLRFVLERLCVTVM
Summed up: as §1

The next experiment deals with T6, ETV2 (Homo sapiens, UniProt O00321 1-342).
T6 sequence: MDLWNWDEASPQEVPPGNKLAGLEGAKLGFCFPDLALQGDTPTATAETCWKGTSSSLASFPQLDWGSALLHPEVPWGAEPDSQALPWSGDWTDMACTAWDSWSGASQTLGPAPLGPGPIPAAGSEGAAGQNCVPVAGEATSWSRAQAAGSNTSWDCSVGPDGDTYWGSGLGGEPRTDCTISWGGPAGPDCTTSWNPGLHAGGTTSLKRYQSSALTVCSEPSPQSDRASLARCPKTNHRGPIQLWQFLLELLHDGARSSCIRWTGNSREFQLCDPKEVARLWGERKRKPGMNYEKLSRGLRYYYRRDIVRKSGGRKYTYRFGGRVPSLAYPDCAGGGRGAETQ
The procedure, abridged:
as §1

Another experiment addresses ETV1 (Homo sapiens, UniProt P50549 1-477). The procedure, abridged:
as §1

For a further experiment, the target named is T7, ETV3L (Homo sapiens, UniProt Q6ZN32 1-361).
T7 sequence: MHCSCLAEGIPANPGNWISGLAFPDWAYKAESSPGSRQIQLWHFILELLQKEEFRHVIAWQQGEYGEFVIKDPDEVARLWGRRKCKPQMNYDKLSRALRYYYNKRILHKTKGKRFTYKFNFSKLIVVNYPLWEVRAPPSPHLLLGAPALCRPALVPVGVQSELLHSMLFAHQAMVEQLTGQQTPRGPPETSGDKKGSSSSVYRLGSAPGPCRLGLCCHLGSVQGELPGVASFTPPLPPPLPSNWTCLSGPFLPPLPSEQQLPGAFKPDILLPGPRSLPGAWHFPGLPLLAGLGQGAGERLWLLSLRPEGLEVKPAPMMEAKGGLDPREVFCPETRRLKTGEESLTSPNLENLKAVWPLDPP
Summed up: as §1

A further experiment concerns the target T8, ETS2 (Homo sapiens, UniProt P15036 1-469).
T8 sequence: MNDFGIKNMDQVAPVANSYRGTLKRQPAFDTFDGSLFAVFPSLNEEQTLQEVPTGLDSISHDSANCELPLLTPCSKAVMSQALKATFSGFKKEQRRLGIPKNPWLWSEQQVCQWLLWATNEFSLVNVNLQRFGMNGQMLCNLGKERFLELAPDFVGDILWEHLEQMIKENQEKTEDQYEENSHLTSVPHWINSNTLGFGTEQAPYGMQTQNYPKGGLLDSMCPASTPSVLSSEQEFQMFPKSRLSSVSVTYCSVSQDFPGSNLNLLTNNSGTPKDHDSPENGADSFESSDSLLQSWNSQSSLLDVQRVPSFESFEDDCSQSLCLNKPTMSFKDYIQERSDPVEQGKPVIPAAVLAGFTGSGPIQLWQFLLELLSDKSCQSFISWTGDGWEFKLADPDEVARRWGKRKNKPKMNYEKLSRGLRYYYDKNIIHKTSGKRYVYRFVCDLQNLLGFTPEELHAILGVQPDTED
Summed up: as §1

Another experiment deals with T9, ETV3 (Homo sapiens, UniProt P41162-2 1-143).
T9 sequence: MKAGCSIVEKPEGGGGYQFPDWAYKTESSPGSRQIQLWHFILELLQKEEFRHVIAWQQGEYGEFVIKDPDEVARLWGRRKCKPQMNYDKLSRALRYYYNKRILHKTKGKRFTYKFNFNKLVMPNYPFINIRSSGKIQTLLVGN
The procedure, abridged:
as §1

The target of the next experiment is ETV6 (Homo sapiens, UniProt P41212 1-452). The procedure, abridged:
as §1

Chain of ETV6 (P41212 whole entry): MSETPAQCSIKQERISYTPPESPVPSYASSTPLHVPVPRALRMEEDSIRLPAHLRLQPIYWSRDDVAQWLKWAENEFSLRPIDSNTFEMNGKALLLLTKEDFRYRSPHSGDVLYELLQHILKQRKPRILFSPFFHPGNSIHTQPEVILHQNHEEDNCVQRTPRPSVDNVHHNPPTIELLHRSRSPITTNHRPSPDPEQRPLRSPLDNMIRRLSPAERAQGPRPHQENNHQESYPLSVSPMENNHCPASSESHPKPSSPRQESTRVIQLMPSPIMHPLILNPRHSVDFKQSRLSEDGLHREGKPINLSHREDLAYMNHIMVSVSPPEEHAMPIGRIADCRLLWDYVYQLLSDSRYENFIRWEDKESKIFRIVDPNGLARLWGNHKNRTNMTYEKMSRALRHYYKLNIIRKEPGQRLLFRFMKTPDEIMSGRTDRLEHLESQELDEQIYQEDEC
Chain of ETV5 (P41161 whole entry): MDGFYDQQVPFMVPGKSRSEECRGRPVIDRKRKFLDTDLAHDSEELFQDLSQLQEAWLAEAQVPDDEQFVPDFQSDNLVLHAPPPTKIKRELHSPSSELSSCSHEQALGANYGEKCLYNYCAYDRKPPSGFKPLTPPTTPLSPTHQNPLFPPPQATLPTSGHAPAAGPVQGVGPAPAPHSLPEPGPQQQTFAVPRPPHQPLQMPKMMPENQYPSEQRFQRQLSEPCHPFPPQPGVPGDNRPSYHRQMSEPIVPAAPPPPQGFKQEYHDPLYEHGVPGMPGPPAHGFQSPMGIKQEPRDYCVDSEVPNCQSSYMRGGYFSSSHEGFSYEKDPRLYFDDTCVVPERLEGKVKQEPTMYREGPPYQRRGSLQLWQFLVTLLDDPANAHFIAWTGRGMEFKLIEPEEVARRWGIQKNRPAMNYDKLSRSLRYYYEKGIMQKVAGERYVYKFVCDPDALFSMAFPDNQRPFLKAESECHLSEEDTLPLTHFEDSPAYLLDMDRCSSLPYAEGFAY
Chain of ELF1 (P32519 whole entry): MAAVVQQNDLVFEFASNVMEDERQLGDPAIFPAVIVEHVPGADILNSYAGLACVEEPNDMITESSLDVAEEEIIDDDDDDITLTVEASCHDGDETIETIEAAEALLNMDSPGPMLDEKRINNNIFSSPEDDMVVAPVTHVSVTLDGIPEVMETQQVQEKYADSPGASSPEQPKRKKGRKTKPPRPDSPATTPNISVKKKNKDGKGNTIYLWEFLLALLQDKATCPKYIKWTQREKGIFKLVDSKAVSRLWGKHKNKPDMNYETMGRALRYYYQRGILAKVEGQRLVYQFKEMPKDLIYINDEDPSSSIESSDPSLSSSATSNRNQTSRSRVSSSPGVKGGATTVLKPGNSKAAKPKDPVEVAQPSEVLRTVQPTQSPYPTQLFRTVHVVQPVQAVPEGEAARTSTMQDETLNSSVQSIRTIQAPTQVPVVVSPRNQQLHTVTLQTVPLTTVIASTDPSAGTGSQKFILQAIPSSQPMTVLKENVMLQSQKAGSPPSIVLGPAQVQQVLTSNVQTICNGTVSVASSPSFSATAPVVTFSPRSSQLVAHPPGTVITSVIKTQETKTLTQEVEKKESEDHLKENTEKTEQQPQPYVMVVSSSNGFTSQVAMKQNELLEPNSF
Chain of ELF4 (Q99607 whole entry): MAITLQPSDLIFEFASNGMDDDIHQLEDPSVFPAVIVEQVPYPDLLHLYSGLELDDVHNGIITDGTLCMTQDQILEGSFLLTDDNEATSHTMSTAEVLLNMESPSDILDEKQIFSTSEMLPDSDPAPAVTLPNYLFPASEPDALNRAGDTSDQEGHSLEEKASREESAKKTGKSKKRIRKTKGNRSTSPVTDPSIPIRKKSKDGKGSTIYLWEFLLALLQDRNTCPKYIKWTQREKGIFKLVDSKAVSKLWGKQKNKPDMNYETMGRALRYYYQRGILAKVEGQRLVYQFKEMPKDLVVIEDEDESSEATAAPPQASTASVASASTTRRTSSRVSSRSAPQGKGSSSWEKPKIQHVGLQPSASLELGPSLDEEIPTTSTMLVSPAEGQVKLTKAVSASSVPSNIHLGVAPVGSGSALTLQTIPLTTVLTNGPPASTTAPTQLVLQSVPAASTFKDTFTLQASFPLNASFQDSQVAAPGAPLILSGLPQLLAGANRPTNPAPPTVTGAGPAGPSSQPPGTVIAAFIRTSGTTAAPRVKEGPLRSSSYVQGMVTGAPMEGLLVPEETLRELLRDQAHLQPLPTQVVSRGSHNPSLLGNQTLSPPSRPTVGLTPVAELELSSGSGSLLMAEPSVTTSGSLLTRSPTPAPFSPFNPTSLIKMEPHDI
Chain of ETV1 (P50549 whole entry): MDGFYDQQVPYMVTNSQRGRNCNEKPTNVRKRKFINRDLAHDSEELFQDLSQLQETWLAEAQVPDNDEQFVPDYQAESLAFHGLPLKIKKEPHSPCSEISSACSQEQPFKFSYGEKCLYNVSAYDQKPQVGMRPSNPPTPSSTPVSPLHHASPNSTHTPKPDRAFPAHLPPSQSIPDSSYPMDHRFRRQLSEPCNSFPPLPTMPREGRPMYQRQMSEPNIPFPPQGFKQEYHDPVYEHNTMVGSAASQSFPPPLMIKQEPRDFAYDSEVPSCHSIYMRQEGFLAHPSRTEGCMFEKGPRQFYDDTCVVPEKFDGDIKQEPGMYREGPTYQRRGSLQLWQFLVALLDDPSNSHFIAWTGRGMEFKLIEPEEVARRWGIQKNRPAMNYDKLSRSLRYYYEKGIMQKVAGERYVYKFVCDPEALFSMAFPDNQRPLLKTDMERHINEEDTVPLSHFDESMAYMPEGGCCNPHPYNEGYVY
Chain of SPIB (Q01892 whole entry): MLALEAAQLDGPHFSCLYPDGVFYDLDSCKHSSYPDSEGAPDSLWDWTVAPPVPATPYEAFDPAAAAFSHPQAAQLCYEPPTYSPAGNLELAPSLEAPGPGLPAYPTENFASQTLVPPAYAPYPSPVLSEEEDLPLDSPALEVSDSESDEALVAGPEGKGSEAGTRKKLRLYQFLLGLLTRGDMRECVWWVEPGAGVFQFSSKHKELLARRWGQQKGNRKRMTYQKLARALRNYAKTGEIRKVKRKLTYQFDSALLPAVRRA

With CCCTGA, the binding signal is 1.18 fold enrichment (6-mer frequency, TF over GST control) with ELK1; 1.05 fold enrichment (6-mer frequency, TF over GST control) with GABPA; 1.04 fold enrichment (6-mer frequency, TF over GST control) with ERG; 1.06 fold enrichment (6-mer frequency, TF over GST control) with ELF1; 1.03 fold enrichment (6-mer frequency, TF over GST control) with SPI1; 1.1 fold enrichment (6-mer frequency, TF over GST control) in the experiment with SPIB. Further, the binding signal in the experiment with FEV is 1.04 fold enrichment (6-mer frequency, TF over GST control); in the experiment with ETV5 it was 1.07 fold enrichment (6-mer frequency, TF over GST control); in the experiment with ELF4, 1.05 fold enrichment (6-mer frequency, TF over GST control); with ELK4, 1.1 fold enrichment (6-mer frequency, TF over GST control); with ETV2 it was 1.17 fold enrichment (6-mer frequency, TF over GST control); with ETV1 it was 1.09 fold enrichment (6-mer frequency, TF over GST control). Moreover, the binding signal with ETV3L is 1.04 fold enrichment (6-mer frequency, TF over GST control); with ETS2, 1.02 fold enrichment (6-mer frequency, TF over GST control); with ETV3, 1.01 fold enrichment (6-mer frequency, TF over GST control); with ETV6 it was 1.05 fold enrichment (6-mer frequency, TF over GST control).
